High-throughput results (PubChem)
TROY NFkB inh: blocks TROY-dependent signaling in reporter cells. Q293 LMP1-TROYcd NF-kB luciferase reporter, 4 h. inhibition, % at 10 µM. hit rate 0.98% among 360,000;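 active = compounds whose plate-normalised and pattern-corrected inhibition of the luciferase reporter signal at the single screening dose is 50% or more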
Peg3 promoter: Peg3 promoter activity inhibition. inhibition, % at 20 µM. hit rate 1.7% among 360,000. HeLa PEG-Prom luciferase reporter, luminescence, overnight;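 active = inhibition of at least 50% at 20 µM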
CF NFkB block: blocks PAF-induced NF-kB reporter in cystic fibrosis cells. KKLEB NF-kB-GFP reporter, GFP fluorescence overnight. hit rate 0.86% among 360,000. AID 588850. inhibition, % at 5 µM;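 active = at least 50% inhibition at 5 µM, scaled per plate between neutral and stimulator controls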;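 also: PAF is a Pseudomonas aeruginosa culture filtrate used as stimulus; plate controls were PAF-stimulated DMSO wells for no effect and unstimulated DMSO wells for full effect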
TWEAK Fn14 block: inhibitors of TWEAK-Fn14 interaction signaling | TWEAK-stimulated Fn14 reporter cells, luciferase luminescence, 8 h | inhibition, % at 10 µM | hit rate 2% among 360,000 | AID 1159606; in the data active = inhibition above about 50%
KKLEB tox: CF airway cell cytotoxicity counter-screen. hit rate 0.36% among 360,000. activity change (cytotoxicity), % at 5 µM. KKLEB CF airway cells viability, ATPlite luminescence, overnight; active compounds read low; cells stimulated with P. aeruginosa culture filtrate;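 active = corrected activity change at or below -50% at 5 µM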
HIF-2a inh: blocks HIF-2a reporter activity | 786-0 RCC cells HIF-2a reporter, luciferase luminescence, overnight | hit rate 0.72% among 360,000 | AID 624352 | inhibition, % at 18.8 µM;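 active = inhibition of the luminescence signal of 40% or more relative to plate controls, in a single-dose primary screen at 18.75 µM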
Numbers without * were called inactive; . = not tested or not shown. An excerpt weighted towards active compounds, which were near 4% of everything screened.

SMILES	TROY NFkB inh	Peg3 promoter	CF NFkB block	TWEAK Fn14 block	KKLEB tox	HIF-2a inh
CC(=O)Oc1ccc(/C=C2/Oc3ccccc3C2=O)cc1	-67	-90	-15	-12	2	-8
CC(C)C[C@H]1CNC(=S)N1CC1CCCN1C[C@H](CC(C)C)N1C[C@H](Cc2ccc(O)cc2)N(CC2CCCCC2)C1=S (stereo partly drawn)	20	78*	36	32	8	-5
Cc1nc(Nc2nc3ccccc3o2)nc(C)c1C	17	-81	6	57*	21	-48
Cc1nnc(NC(=O)CSc2ncnc3scc(-c4ccccc4)c23)s1	22	12	17	-1	1	23
COc1ccc(F)cc1-c1cc(NC=O)c2ncc(-c3cccc(C(=O)N(C)C)c3)n2c1	-10	42	12	14	-11	12
CC1(C(=O)NS(=O)(=O)c2ccccc2)CCN1C(=O)CC1CCCC1 (stereo not drawn)	11	9	-16	0	2	2
c1ccc(Nc2ccccc2)cc1	4	2	-19	3	10	15
COc1ccc(CNC(=O)C[C@@H]2C[C@H]3c4cc(NC(=O)NC5CCCC5)ccc4O[C@H]3[C@H](CO)O2)cc1	-15	5	-37	-36	5	8
Cc1cc(C(=O)COc2cccnc2[N+](=O)[O-])c(C)n1Cc1cccs1	6	4	12	8	-1	31
C[C@@H](NC(=O)c1ncn2c1c(=O)[nH]c1ccc(Br)cc12)c1ccccc1	-4	79*	-11	1	8	7
COc1ccc(C[C@@H]2OC3(C=CC(=O)C=C3)O[C@H]2Cc2ccc(OC)cc2)cc1	85*	103*	85*	106*	-78*	87*
CC1CCCC=CC2CC(OC(=O)CN(C)C)CC2C(O)C=CC(=O)O1 (stereo not drawn)	-10	55*	71*	41	-41	37
CC1(C)C(=O)Nc2ccccc2N1C(=O)COc1cc(Cl)ccc1Cl	-1	5	8	16	4	2
CC1CCN(C(=O)c2[nH]cnc2C(=O)Nc2ccc(Cl)cc2)CC1	7	1	-6	-5	-6	-11
Cn1c(=O)c2c(nc(NCc3ccco3)n2C/C=C/c2ccccc2)n(C)c1=O	41	29	15	55*	1	20
CC(=O)[C@H]1CC[C@H]2[C@@H]3CCC4=CC(=O)CC[C@]4(C)[C@H]3[C@H](O)C[C@]12C	1	-7	-29	-17	15	-4
C=CCOc1ccccc1CNc1ccc2c(c1)OCCO2	85*	-3	11	91*	-15	13
N/C(=N\OC(=O)/C=C/c1ccccc1)c1ccccn1	47	-58	10	56*	-4	-183
COc1ccc(-c2oc3c(c2C#CC(C)(C)O)C(OCCO)CC3)cc1 (stereo not drawn)	6	.	.	12	.	-4
O=C(c1ccco1)N1CCN(C(=O)c2cnn(-c3ccc(F)cc3)c2-n2cccc2)CC1	-9	18	-4	-7	7	10
Cc1ccc(-n2[nH]c(=O)c3cccnc32)cc1	-4	-10	12	8	10	-11
CCOc1cccc(/C=N/NC(=S)Nc2ccccc2[N+](=O)[O-])c1O	90*	4	1	100*	-12	48*
CCOC(=O)C(C(=O)OCC)c1cc(Br)c2noc3c2c1C(=O)c1ccccc1-3	11	113*	75*	20	-38	35
Cc1ccc(S(=O)(=O)/N=C2\C=C(NS(=O)(=O)c3ccccc3)C(=O)c3ccccc32)c(C)c1	21	-15	78*	-19	-6	-5
COc1ccc(OC)c(S(=O)(=O)Nc2cccc3c(O)cccc23)c1	1	25	-6	3	3	15
CCN1CCN(CC(=O)Nc2sc3c(c2C#N)CCC(C)C3)CC1 (stereo not drawn)	.	41	-8	78*	-3	0
Cc1ccc(C(=O)Nc2ccc(-c3csc(C)n3)cc2)cc1	-24	-333	-3	21	8	-283
C=CCn1c(SCC(=O)O)nc2sc(CC)cc2c1=O	0	-1	27	16	10	13
